Assay outcomes (PubChem)
Sa helicase inh: blocks Staphylococcus aureus DNA helicase; purified S. aureus helicase, fluorescence unwinding assay; inhibition, % (no concentration beside the values); 120,000 compounds, 0.05% hits; AID 485395; in the data active means inhibition above about 25%, passing the limit was not always enough;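 further: 0% = mean of negative control wells and 100% = mean of positive control wells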
Sa growth inh: inhibitors of Staphylococcus aureus growth at 42 °C; AID 720641; 170,000 compounds, 0.53% hits; S. aureus RN4220 growth, OD600, 20 h; hits give low values; relative growth, % (concentration not given with the values);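 active means relative growth at most 50% at the other temperature and 20+ points below 30 °C, or under 10% at both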
Numbers without * were called inactive; . = no result given. Many of the other results were omitted from the sample, so hits are more common in it than they were.

SMILES	Sa helicase inh	Sa growth inh
COC(=O)c1ccc(CSc2nnc(-c3ccc(OC)cc3)o2)cc1	1	105
CCC(=O)Nc1nnc(-c2cccc(OC)c2)o1	-3	0.6*
CCN(CC)c1ccc2c(c1)CCCN2	8	4.2*
COc1ccc(-c2nnc(NC(=O)c3ccc(S(=O)(=O)N4CCCc5ccccc54)cc3)o2)cc1	5	92
Cc1cn2c(=O)c(C(=O)NCCCN3CCN(CCCNC(=O)c4cnc5sc(C)cn5c4=O)CC3)cnc2s1	4	94
CCCc1nnc(NC(=O)c2nc(S(=O)(=O)Cc3ccc(C)cc3)ncc2Cl)s1	.	4.1*
N#C/C(=C\c1ccc(-c2cc(C(F)(F)F)ccc2Cl)o1)C(=O)O	-5	96
Cn1c(SCc2cc(=O)oc3cc(O)c(O)cc23)nc2ccccc21	67*	71
COC(=O)C(N)Cc1c[nH]c2ccccc12 (configuration not stated)	-18	94
COc1cn(-c2ccccc2)nc1C(=O)NCc1ccccc1CN1CCCC1	-3	81
CC12CCC(C1)C(C)(C)C2OCC(O)CN1CCN(c2ccccc2F)CC1 (configuration not stated)	1	.
CCOC(=O)C(C)Oc1cccc2c(=O)n(CC(=O)NC3CCCCC3)ccc12 (configuration not stated)	22	119
COC(=O)c1cc(OCC(=O)N2CC(C)CC(C)C2)cc(C(=O)OC)c1 (configuration not stated)	30	108
COC(=O)c1cc(=O)n(-c2cc(Cl)cc(Cl)c2)[nH]1	40	13*
N#CCn1c(COC(=O)c2cccs2)nc2ccccc2c1=O	-6	82
CCC(C)NC(=O)C(C)Sc1ccccc1 (configuration not stated)	6	107
N#CCCN/N=C/c1ccc(-c2ccc(SC(F)F)cc2)o1	-11	48*
O=C(Nc1nnc(-c2ccc(Cl)cc2)o1)C1CC1	6	2.6*
CCSC1=NC2(CCNCC2)N=C1c1ccc(OC)cc1	-20	96
Nn1c(Cc2ccccc2F)nnc1SCC(=O)c1ccc[nH]1	-4	114
C[N+]1(CC(=O)OCCCC2CCCCC2)CCCCC1	5	98
C[C@H]1COc2c(N3CCN(C)CC3)c(F)cc3c(=O)c(C(=O)O)cn1c23	.	-0.5*
CCS(=O)(=O)c1nnnn1-c1ccccc1S(C)(=O)=O	3	89
Cc1ccc(NC(=O)c2nc(S(=O)(=O)Cc3ccc(F)cc3)ncc2Cl)cc1C	.	101
Cc1cc(Nc2ccc(Cl)cc2C)nc(-n2nc(C)cc2C)n1	.	18
SMILES	Sa helicase inh	Sa growth inh
CCOc1ncccc1C(=O)OCc1ccc(O)c2ncccc12	13	61
CC(=O)Oc1ccccc1C(=O)Nc1ccc(C(N)=O)cc1	13	103
C=C(NC(=O)C(=C)NC(=O)c1csc(C2=NC3c4csc(n4)C4NC(=O)c5csc(n5)C(C(C)(O)C(C)O)NC(=O)C5CSC(=N5)C(=CC)NC(=O)C(C(C)O)NC(=O)c5csc(n5)C3(CC2)NC(=O)C(C)NC(=O)C(=C)NC(=O)C(C)NC(=O)C(C(C)CC)NC2C=Cc3c(C(C)O)cc(nc3C2O)C(=O)OC4C)n1)C(N)=O (configuration not stated)	.	-1.0*
Cc1ccc(OC(=O)c2cccnc2)cc1	-5	98
CCN(c1ccccc1)S(=O)(=O)c1ccc(NC(=O)c2nc(S(C)(=O)=O)ncc2Cl)cc1	.	-1.4*
C/C(=N\NC(=O)c1cc(Br)ccc1O)c1ccccn1	4	3.1*
O=C(NCc1cccnc1)/C(=C\c1ccc(Br)cc1)S(=O)(=O)c1ccccc1	10	-1.3*
CCCCCN1C(C(=O)c2ccccc2)=C(NC(C)=O)c2ccccc2S1(=O)=O	.	112
CC[C@@H]1OC(=O)C[C@@H](O)[C@H](C)[C@@H](O[C@@H]2O[C@H](C)[C@@H](O)[C@H](N(C)C)[C@H]2O)[C@@H](CCN2C[C@H](C)C[C@H](C)C2)C[C@@H](C)C(=O)/C=C/C(C)=C\[C@@H]1CO[C@@H]1O[C@H](C)[C@@H](O)[C@@H](OC)[C@H]1OC	.	0.5*
O=C1/C(=C/c2cccnc2)c2ccccc2N1c1ccccc1	14	8.4*
Cc1ccc(-n2sc3ccccc3c2=O)cc1	2	1.1*
CCn1c(=O)n(CC)c2cc(Nc3nc4ccccc4c4nncn34)c(Br)cc21	-2	101
CCOc1ccc2ccccc2c1C=C1C(=O)N(C)C(=S)N(C)C1=O	12	89
O=C1NC(=O)/C(=C\c2cccc(C(F)(F)F)c2)S1	-31	7.3*
CCOc1ccc(C(=O)NC2CC2)cc1	11	.
COc1ccc(NC(=O)CCCc2nnc3n(C(C)C)c(=O)c4sccc4n23)cc1OC	-18	92
Cc1ccc(NC(=O)c2ccc(=O)n(CC(=O)Nc3cccc(C)c3)n2)cc1	.	114
O=C(c1cc2ccc3cccnc3c2[nH]1)N1CCN(Cc2ccccc2)CC1	-19	79
CCSC1=C(C#N)C2(CCCCC2)C(C#N)=C(N)N1	10	108
COc1ccc(C(c2c(C)[nH]c3ccccc23)N2CCOCC2)cc1 (configuration not stated)	15	1.3*
C(=N\n1cnnc1)/c1ccc(N(c2ccccc2)c2ccccc2)cc1	13	1.4*
CC1C/C(=N/Nc2nc3ccccc3[nH]2)CC(C)(C)C1 (configuration not stated)	11	83
O=C(COC(=O)C1(c2ccccc2)CC1)Nc1nnc(-c2ccccc2)o1	13	-0.5*
CC(Oc1ccccc1F)C(=O)N/N=C/c1cnn(-c2ccccc2)n1 (configuration not stated)	0	48
Cc1ccc(-c2[nH]c3ccccc3c2SCCN)cc1	-17	.
SMILES	Sa helicase inh	Sa growth inh
Cc1cc(C)cc(OC(=O)CCN2C(=O)c3ccccc3C2=O)c1	17	-1.1*
O=C(CCCc1c[nH]c2ccccc12)Nc1nnc(-c2ccc(Cl)cc2)o1	-5	88
CCn1cc(C(=O)O)c(=O)c2cc(F)c(N3CCN(C(=O)c4ccc(F)cc4)CC3)cc21	12	17
CN1/C(=C/C#N)Sc2ccccc21	-74	88
CCN(Cc1nc(-c2ccc(OC)cc2)no1)C(=O)/C=C/c1ccc(OC)c(OC)c1	-3	106
O=C1/C(=C/c2ccncc2)CCC/C1=C\c1ccncc1	38	-0.2*
Cc1[nH]n2c(=O)cc(-c3ccccc3)nc2c1-c1ccccc1	-13	0.0*
O=C(CCc1ccccc1)Nc1nnc(-c2ccccc2)o1	-15	.
COC(=O)c1ccc(C(c2cc3c(cc2O)OCO3)N2CCN(c3ccccc3)CC2)cc1 (configuration not stated)	9	-0.2*
Clc1cccc(NCc2cccc3c2CN(CC2CCCO2)C3)c1 (configuration not stated)	0	100
CCCCNc1ccc(C(F)(F)F)cc1N	7	77
O=C(Nc1ccccc1Cl)c1ccccc1O	5	19
